ATG4B inhibitor – blocks human ATG4B protease cleavage of LC3 substrate; 340,000 tested, 0.51% active; ATG4B cleavage of LC3-PLA2, NBD-HPC fluorescence, 1 h; inhibition, % at 8.33 µM; AID 504462; in the data active = inhibition above about 40%
DAGLB inh – blocks human DAGLB lipase activity | inhibition, % at 5.17 µM | Q8NCG7 | 340,000 tested, 0.059% active | HEK293T DAGLB membrane lysate, EnzChek fluorogenic substrate; in the data active = inhibition above about 34%;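 also: 0% = enzyme with vehicle and 100% = wells lacking enzyme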
Target sequence (Q8NCG7 whole entry, looked up): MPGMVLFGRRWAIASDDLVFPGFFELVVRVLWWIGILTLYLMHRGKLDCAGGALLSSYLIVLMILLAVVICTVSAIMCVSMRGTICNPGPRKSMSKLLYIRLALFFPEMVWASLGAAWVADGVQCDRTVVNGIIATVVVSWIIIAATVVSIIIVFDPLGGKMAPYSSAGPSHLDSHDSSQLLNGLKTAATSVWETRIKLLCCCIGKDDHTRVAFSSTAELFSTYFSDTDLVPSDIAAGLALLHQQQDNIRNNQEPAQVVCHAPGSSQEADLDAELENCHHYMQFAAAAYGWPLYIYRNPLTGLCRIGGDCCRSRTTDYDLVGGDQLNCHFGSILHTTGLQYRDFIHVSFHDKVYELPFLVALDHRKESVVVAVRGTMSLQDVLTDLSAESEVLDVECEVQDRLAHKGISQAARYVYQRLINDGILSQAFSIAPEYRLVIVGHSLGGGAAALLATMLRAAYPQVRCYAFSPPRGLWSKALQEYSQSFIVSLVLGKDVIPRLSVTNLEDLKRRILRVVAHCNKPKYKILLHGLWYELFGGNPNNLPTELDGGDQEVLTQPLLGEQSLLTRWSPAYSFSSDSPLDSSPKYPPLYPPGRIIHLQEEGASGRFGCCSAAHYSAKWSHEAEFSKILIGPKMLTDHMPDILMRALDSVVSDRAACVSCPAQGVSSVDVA
PAFAH2 inh – PAFAH2 (human) inhibition | inhibition, % at 3.39 µM | Q99487 | 340,000 tested, 0.99% active | recombinant PAFAH2, FP-rhodamine activity probe, fluorescence polarization;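 active = inhibition above the mean over all tested compounds plus 3 SD, cut at about 30% in these data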;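 also: inhibitors block probe labeling of enzyme so polarization drops; 0% = enzyme with DMSO and 100% = wells lacking PAFAH2 protein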
pPAFAH inh – inhibitors of human plasma PAF acetylhydrolase (pPAFAH); inhibition, % at 3.39 µM; 330,000 tested, 1.5% active; Q13093; recombinant pPAFAH, FP-rhodamine probe fluorescence polarization;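 active = inhibition above the mean inhibition across the screen plus 3 SD, cut at about 25% in these data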;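 also: inhibitors block binding of the rhodamine activity-based probe so polarization drops; 0% = enzyme with DMSO and 100% = wells lacking pPAFAH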
PAFAH1B2 inh – inhibitors of human PAFAH1B2. recombinant PAFAH1B2, FP-rhodamine activity probe, fluorescence polarization. AID 492953. 340,000 tested, 1.2% active. inhibition, % at 3.39 µM. P68402;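 active = inhibition above the mean of all tested compounds plus 3 SD, cut at about 24% in these data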;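 also: 0% = enzyme with DMSO and 100% = wells lacking PAFAH1B2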
PAFAH1B3 inh – inhibitors of human PAFAH1B3 | Q15102 | recombinant PAFAH1B3, FP-rhodamine probe, fluorescence polarization | inhibition, % at 3.39 µM | 340,000 tested, 0.28% active;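 active = inhibition above the screen-wide average of all tested compounds plus 3 SD, cut at about 25% in these data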;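 also: 0% = enzyme with DMSO only and 100% = wells lacking PAFAH1B3 protein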
ATG4B conf – confirmation of human ATG4B inhibitors; shares compounds with ATG4B inhibitor; ATG4B protease fluorescent substrate cleavage assay; inhibition, % at 8.33 µM; 320 tested, 92% active; in the data active = inhibition above about 39%
PLA2 ctr – inhibits human PLA2, flagging false ATG4B inhibitors | 1,600 tested, 66% active | purified PLA2, NBD-C6-HPC fluorescence, 45 min | inhibition, % at 8.33 µM | shares compounds with ATG4B inhibitor; in the data active = inhibition above about 50%
Active calls of the source: *; x = no result given. Only some compounds are listed: those with a hit (about 3% of all), similar ones and a draw of the others.

SMILES	ATG4B inhibitor	DAGLB inh	PAFAH2 inh	pPAFAH inh	PAFAH1B2 inh	PAFAH1B3 inh	PLA2 ctr	others
COc1ccccc1OCC(=O)N(Cc1nc(-c2ccc(Cl)cc2)no1)C(C)C	-13	-4	7	10	5	0	x
COc1ccc(N2CC(C(=O)NCc3n[nH]c(=O)c4ccccc34)CC2=O)cc1 (stereo not drawn)	6	1	5	x	3	2	x
CC(C)c1ccc(NC2CCCN(C(=O)c3ccc(N4CCOCC4)cc3)C2)cc1 (stereo not drawn)	77*	2	-3	24	12	11	82*
O=C1ON=C(c2ccccc2)/C1=C/c1ccc(-c2ccccc2[N+](=O)[O-])o1	69*	21	9	18	15	4	51*
COc1ccc(-c2ccc3c(c2)S(=O)(=O)c2cccc(C(=O)NCc4cccc(OC(F)(F)F)c4)c2C3=O)cc1OC	70*	2	0	3	-6	0	70*
Cc1cc(C)cc(N2C(=O)CN(Cc3sccc3C)C2=S)c1	94*	-11	-8	8	0	-7	94*
Cc1cccc(N2C(=O)CN(Cc3ccccc3)C2=S)c1	49*	-8	0	6	6	2	63*
Oc1cccc(Nc2ccccc2)c1	1	2	0	1	5	5	x
S=C(Nc1ccc(Cl)c(Cl)c1)NC1CCCCC1	48*	-12	-15	0	1	1	40
O=c1c2ccccc2nc(SCc2cn3ccsc3n2)n1-c1ccccc1	60*	0	-2	5	5	6	73*
COc1ccc(CCC(=O)N/N=C\c2cccs2)cc1	-8	-1	3	4	5	2	x
O=C(/C=C1\NC2(CCCC2)Cc2ccccc21)C(=O)N/N=C/c1ccccc1O	44*	13	0	17	-4	3	47
O=C(CNCCC1=CCCCC1)Nc1ccccc1N1CCCCC1	49*	-13	-4	6	3	-7	53*
C/C(=N\NC(=O)CNC(=O)c1cccs1)c1ccc(Cl)c(Cl)c1	-4	-1	3	7	4	6	x
Brc1ccc(-c2nnc3n2C2(CCCC2)Cc2ccccc2-3)o1	52*	2	-5	2	1	3	63*
O=C(c1ccc2c(=O)n3c(nc2c1)CCC3)N1CCCSC1=Nc1ccccc1	-13	2	-8	1	-6	7	x
Cc1[nH]c2ccccc2c1/C=C/c1nc2ccccc2c(=O)n1-c1cccc([N+](=O)[O-])c1	-16	5	-4	6	-2	3	x
CCc1nc(N2CCN(C(=O)c3ccco3)CC2)c2c3c(sc2n1)CCCC3	78*	-2	7	4	-2	6	86*
OCCN(CCO)c1ccc2ccccc2c1	-3	3	4	8	0	4	x
O=C(NCCc1ccccc1)C1CCN(C(=O)c2ccc([N+](=O)[O-])cc2)CC1	-8	-3	-5	3	1	0	x
Fc1ccc(C2CC(c3ccco3)=Nc3ccccc3S2)cc1 (stereo not drawn)	46*	-4	7	4	1	14	67*
CC(C(=O)NCc1ccccc1Cl)n1cc([N+](=O)[O-])cn1 (stereo not drawn)	2	0	5	4	1	6	x
Cc1ccc2[nH]c(=O)c(CN(Cc3cccs3)Cc3nnnn3Cc3ccccc3)cc2c1	52*	6	-4	11	21	6	65*
O=C(O)c1ccccc1C(=O)Nc1nc(-c2ccc3ccccc3c2)cs1	83*	5	-46	-9	-1	-2	84*
CCOC(=O)c1c(NS(=O)(=O)c2ccc(Br)cc2)sc2c1CCC2	46*	9	12	23	9	14	57*
SMILES	ATG4B inhibitor	DAGLB inh	PAFAH2 inh	pPAFAH inh	PAFAH1B2 inh	PAFAH1B3 inh	PLA2 ctr	others
Cc1sc2nc(C(C)C)nc(SCC(=O)NCc3ccco3)c2c1C	42*	-7	-7	4	4	10	47	ATG4B conf=50*
CCOC(=O)c1c(/N=C/C2=C(O)CCCC2=O)sc2c1CCCC2	26	x	x	22	x	x	x
O=C1N/C(=N/NC(=O)c2cccc3ccccc23)S/C1=C\c1ccccc1OCc1ccccc1	91*	12	10	x	14	26*	91*
Cc1cccc(NC(=S)NC2CC3CCCC(C2)N3Cc2cccs2)c1C (stereo not drawn)	49*	-2	5	2	-8	2	59*
Cc1nc2nc(C)c(NS(=O)(=O)c3ccc(CC(C)C)cc3)c(=O)n2[nH]1	2	0	5	4	5	9	x
Cc1cc(C)c(S(=O)(=O)Nc2cc(SCC(=O)O)c(O)c3ccccc23)cc1C	1	x	x	16	x	x	x
CCOc1ccc2nc(SCC(=O)NC3CCCc4ccccc43)sc2c1 (stereo not drawn)	50*	-15	4	-4	9	6	44
CCOc1ccc(-n2nnnc2SCC(=O)c2ccccc2)cc1	41*	-9	-4	5	2	4	51*
COCCNC(=O)c1cccc(S(=O)(=O)N2CC3(C)CC2CC(C)(C)C3)c1 (stereo not drawn)	-3	-2	-1	1	9	7	x
Cn1c(=O)c(=O)n(C)c2cc(S(=O)(=O)N3CCC(Cc4ccccc4)CC3)ccc21	3	1	2	-7	-1	5	x
CCOC(=O)Cn1nnnc1CN(Cc1cccs1)Cc1cc2cc(C)ccc2[nH]c1=O	-11	4	-8	4	4	-5	x
CCCCCCCCOC(=O)c1c(CSC(=N)N)n(C)c2cc(Br)c(OC(C)=O)cc12	40*	x	x	-1	x	x	5	ATG4B conf=65*
CCC1=NN(C(=O)c2cccc(Br)c2)C(O)(c2ccc(Br)cc2)C1 (stereo not drawn)	43*	11	7	19	2	17	47	ATG4B conf=58*
Cc1ccc(S(=O)(=O)N2C[C@@H]3CCCC[C@@H]3[C@@H](C)[C@H]2CC(=O)c2ccccc2)cc1	-3	-4	-1	9	2	1	x
Cc1nn(Cc2c(Cl)cccc2Cl)c(C)c1NC(=O)CCCn1nc([N+](=O)[O-])c(Cl)c1C	46*	5	3	3	1	6	49	ATG4B conf=70*

Compound activity from PubChem BioAssay.
